This note sets out measurements from PubChem BioAssay AID743144 (Broad Institute, 2013).

Results with a measured potency or affinity are listed apart. Results filed as inconclusive are left out. Unmarked numbers belong to inactive results. The rule behind the calls is not given here.

The nature of the experiment: cytotoxicity in COV362 ovarian cancer cells, dose response, cytotoxicity control for PAX8 inhibitor project, cell-based, plate reader, dry powder, SA12 (AID 743144). The note with it: series mostly up to 35 µM; activity change, negative = cytotoxicity: at the top concentration.
As to `COc1ccc(S(=O)(=O)N2CCCCN3[C@H](CO)[C@H](c4ccc(C#CC(C)C)cc4)[C@H]3C2)cc1`, the “activity change, negative = cytotoxicity” value is 19.2% [at 16 µM].
As to `C[C@H](CO)N1C[C@H](C)[C@@H](CN(C)Cc2ccc(-c3ccccc3)cc2)Oc2ccc(NC(=O)C3CC3)cc2CC1=O`, the “activity change, negative = cytotoxicity” value is 25.9%.
As to `C[C@H](CO)N1C[C@H](C)[C@H](CN(C)C(=O)Nc2ccc(-c3cccs3)cc2)OCc2cnnn2CCCC1=O`, the “activity change, negative = cytotoxicity” value was 19.4%.
The same measure for `N#C[C@@H]1[C@H](c2ccc(C#CC3CCCCC3)cc2)[C@H](CO)N1S(=O)(=O)c1ccccc1`: -33.3%; for `C[C@@H]1CN([C@H](C)CO)C(=O)CCCn2cc(nn2)CO[C@H]1CN(C)C(=O)Nc1ccc(-c2cccs2)cc1`: -10%; for `CCN(CC(=O)Nc1c(F)cccc1F)C(=O)c1cc(S(=O)(=O)N(C)C)ccc1N1CCCC1`: -10.6% [at 50 µM].
For the molecule `COc1ccc(S(=O)(=O)Nc2ccc3c(c2)CC(=O)N([C@@H](C)CO)C[C@@H](C)[C@@H](CN(C)Cc2ccc(-c4ccccc4)cc2)O3)cc1`, the “activity change, negative = cytotoxicity” value is 13.2%.
The same measure for `COc1ccccc1C#Cc1ccc([C@H]2[C@@H](CO)N(C(=O)C3CCCC3)[C@H]2C#N)cc1`: -0.208%.
The same measure for `O=S(=O)(Nc1cccc2cccnc12)c1ccccc1`: -14.5% [at 12 µM]; for `C[C@H]1CN([C@@H](C)CO)C(=O)CCCn2nncc2CO[C@@H]1CN(C)C(=O)Nc1ccc(-c2cccs2)cc1`: 5.96%.
For the molecule `C[C@H](CO)N1C[C@H](C)[C@@H](CN(C)S(=O)(=O)c2ccc(-c3ccccc3)cc2)OCc2cn(nn2)CCCC1=O`, the “activity change, negative = cytotoxicity” value is 8.14%.
For the molecule `N#C[C@@H]1[C@@H](c2ccc(C3=CCCCC3)cc2)[C@@H](CO)N1C(=O)NC1CCCCC1`, the “activity change, negative = cytotoxicity” value was 5.18%.
